We go through 42 compounds from publication PMC4552634, “A New Set of Chemical Starting Points with Plasmodium falciparum Transmission-Blocking Potential for Antimalarial Drug Discovery” (PLoS ONE, 2015).

Molecules are shown by their SMILES. About 3,200 (25%) of roughly 13,000 compounds showed an effect of 50% or more. Some of the results follow.

In this assay the test system is P. falciparum stage V gametocytes. More on the design: BacTiter-Glo ATP luminescence viability of purified stage V gametocytes in 384-well plates, per cent inhibition versus DMSO. To be noted: 48 h, 5 µM; inhibitor.
The term % Inhibition denotes the drop in the measured response relative to a control, in per cent. `O=C(Nc1ccc(Cl)c(C(F)(F)F)c1)Nc1ccc(Cl)c(C(F)(F)F)c1` [TCMDC-137559]: the “% Inhibition” value turned out to be -42.31%.

For the compound `CCOC(=O)NCC(=O)Nc1cccc(-c2cccc(-c3nc4ccc(C(F)(F)F)cc4[nH]3)c2)c1` [TCMDC-137047], the “% Inhibition” value is reported as -10.81%.

Regarding `O=C(Cc1cccnc1)N(Cc1ccc(-c2ccc(CNCc3cccnc3)cn2)cc1)C1CCN(Cc2ccccc2)CC1` [TCMDC-141503], the “% Inhibition” value was determined as 73.31%.

For `CCOc1cc(C)ccc1C1CCN(CCCCNC(=O)c2ccc(NC(=O)c3cc(Cl)cc(Cl)c3)cc2)CC1` [TCMDC-138620], the “% Inhibition” value came out at 9.848%.

On to `COc1ccc2c(c1)Nc1ccc(Cl)cc1C2N` (stereo not drawn) [TCMDC-141985], for which the “% Inhibition” value is reported as 106.2%.

Take `Cc1cccc2sc(N(CCCn3ccnc3)C(=O)C=Cc3cccs3)nc12` [TCMDC-124929]: the “% Inhibition” value was found to be 30.83%.

`Oc1ccc(Cl)cc1CN1CCCC(COC(c2ccc(F)cc2)c2ccc(F)cc2)C1` (stereo not drawn) [TCMDC-136034]: the “% Inhibition” value is 8.672%.

Take `CS(=O)(=O)c1ccc2c(c1)CCN(CCC1CCC(NC(=O)C(=Cc3ccc(Cl)cc3Cl)c3ccc(-c4ccccc4)cc3)CC1)CC2` (stereo not drawn) [TCMDC-141426]: the “% Inhibition” value was -11.75%.

In the case of `COc1cc(NC(=O)/C=C/c2cc(F)cc(F)c2F)cc(OCCN2CCCCC2)c1` [TCMDC-140932], the “% Inhibition” value is reported as -50.87%.

With `CCCNCc1ccc(-c2ccc(CN(CCOC)C(=O)c3ccccc3)cc2)nc1` [TCMDC-141540], the “% Inhibition” value came to 44.11%.

`COc1ccc(CNC2Cc3ccccc3C2)cc1-c1cccc(S(=O)(=O)NCCN2CCCC2)c1` [TCMDC-132269]: the “% Inhibition” value came to 112.5%.

For `Cc1ccc(-c2nnc(Nc3ccc(CC(N)=O)cc3)c3ccccc23)cc1S(=O)(=O)NCC1CCCO1` (stereo not drawn) [TCMDC-125615], the “% Inhibition” value was -4.951%.

Turning to `O=C(NC1CC1)c1ccc(N2CCC(Oc3ccc(F)cc3)CC2)nc1` [TCMDC-134053], the “% Inhibition” value is 8.582%.

Turning to `CC(C)COc1ccc2ccccc2c1CNCCCCCCNCc1c(OCC(C)C)ccc2ccccc12` [TCMDC-137972], the “% Inhibition” value came out at 129.3%.

Consider `CCCN1CCN(CCCCNc2c3ccccc3nc3ccccc23)CC1` [TCMDC-137576], for which the “% Inhibition” value is on record as 93%.

With `CCCc1ccc(S(=O)(=O)NC2CCN(c3ccnc(Nc4ccc(OC)cc4)n3)C2)cc1` (stereo not drawn) [TCMDC-133613], the “% Inhibition” value is listed as 30.72%.

Consider `CCCOc1ccccc1-c1nc2[nH]c3c(c2c(=O)[nH]1)CCN(C)C3` [TCMDC-138173], for which the “% Inhibition” value was 5.306%.

For the compound `COC(=O)CCCCOc1c(OC)cc(Cc2cnc(N)nc2N)cc1OC` [TCMDC-137353], the “% Inhibition” value worked out at 24.77%.

Take `Nc1nc(N)c2c(ccc3c2ccn3Cc2ccc(-c3ccccc3)cc2)n1` [TCMDC-137813]: the “% Inhibition” value worked out at 115.8%.

On to `COc1ccc(NC(=O)Nc2ccc(-c3ccccc3)cc2)cc1Cn1nc(Cl)c(N2CCCNCC2)cc1=O` [TCMDC-141724], for which the “% Inhibition” value was 21.4%.

For the compound `CCCn1c(Sc2ccc(C#N)c([N+](=O)[O-])c2)nnc1-c1ccc(Cl)cc1` [TCMDC-135581], the “% Inhibition” value came out at 50.77%.

With `COc1ccc(CNc2ncnc3c2[nH]c2ccc(F)cc23)cc1` [TCMDC-124466], the “% Inhibition” value is reported as 15.1%.

As to `CCN(CCNC(=O)C1CCN(c2cc(-c3cccc(C)c3)ncn2)CC1)Cc1ccccc1` [TCMDC-124739], the “% Inhibition” value is 86.1%.

Consider `CC(C)C[C@H](Nc1ccnc(NCC2CCCCC2)n1)C(=O)NCCc1ccccc1` [TCMDC-134713], for which the “% Inhibition” value is on record as -30.95%.

For the compound `Cc1cccc(Nc2nc3nonc3nc2Nc2cccc(Cl)c2Cl)c1C` [TCMDC-125806], the “% Inhibition” value is listed as 15.39%.

`CN(C)c1ccc(C2(c3ccccc3)N=C(N)N(CCCc3ccccc3)C2=O)cc1` (stereo not drawn) [TCMDC-136715]: the “% Inhibition” value is recorded as -12.92%.

For `O=C(NCCCCN1CCC(c2ccc(-c3ccco3)cc2)CC1)c1ccc(NC(=O)c2ccc(Cl)cc2)cc1` [TCMDC-138321], the “% Inhibition” value is listed as 113.6%.

`CCCc1cc(Cc2cnc(N)nc2N)cc(CCC)c1O` [TCMDC-137695]: the “% Inhibition” value is given as -57.47%.

Regarding `CC(C)NCc1cccc(-c2ccc(-c3nc4ccccc4[nH]3)cc2)c1` [TCMDC-132746], the “% Inhibition” value is 23.3%.

As for `CNc1nc(N/N=C/c2cc3c(cc2[N+](=O)[O-])OCO3)nc(Nc2cccc(C(F)(F)F)c2)n1` [TCMDC-124216], the “% Inhibition” value is 15.24%.

`O=C(/C=C/c1ccc(Cl)c(Cl)c1)NCCCCCN1CCC(NC(=O)c2cc(Cl)ccc2F)CC1` [TCMDC-135870]: the “% Inhibition” value is on record as -52.06%.

In the case of `O=C(Nc1ccc(-c2nc3ccc(NC(=O)c4ccc(Br)cc4)cc3[nH]2)cc1)c1ccc(Br)cc1` [TCMDC-124212], the “% Inhibition” value stood at -13.35%.

Turning to `Cc1ccc(Cn2c(N3CCC(C(=O)NCc4ccccn4)CC3)nc3ccccc32)cc1` [TCMDC-125442], the “% Inhibition” value was 35.66%.

For the compound `OC(CNc1ccnc(Nc2ccccc2)n1)c1ccc(C(F)(F)F)cc1` (stereo not drawn) [TCMDC-136598], the “% Inhibition” value is -1.002%.

For the compound `CCNC(=O)Nc1cccc(-c2cccc(-c3nc4c(C)cccc4[nH]3)c2)c1` [TCMDC-133172], the “% Inhibition” value was -6.099%.

In the case of `Cn1nc2ccc3ccccc3c2nc1=N` [TCMDC-131260], the “% Inhibition” value came to 93.18%.

Turning to `O=C(Nc1cccc(Cl)c1)OC1CCCN2CCCCC12` (stereo not drawn) [TCMDC-132073], the “% Inhibition” value is given as 14.89%.

Take `Cc1ccc(S(C)(=O)=O)cc1/C=C/C(=O)O` [TCMDC-139220]: the “% Inhibition” value is on record as 3.947%.

For the compound `CNC(=O)c1ccccc1Nc1cc(Nc2cc(OC)ccn2)ncc1Cl` [TCMDC-135054], the “% Inhibition” value is -20.04%.

Consider `O=C(Nc1ccc(Cl)cc1)NC1CCN(CCCCCNC(=O)C2CC2c2ccc(Cl)c(Cl)c2)CC1` (stereo not drawn) [TCMDC-136251], for which the “% Inhibition” value is recorded as -16.96%.

On to `O=C(NC1CCC(CN2CCC(c3c[nH]c4ccccc34)CC2)CC1)c1csc(-c2ccc(C(F)(F)F)cc2Cl)n1` (stereo not drawn) [TCMDC-140352], for which the “% Inhibition” value worked out at 52.36%.

With `Cc1cccc(Oc2cccc3[nH]nc(N)c23)c1` [TCMDC-131935], the “% Inhibition” value was -73.01%.
